Compounds without any hit were thinned out: in the full panel of roughly 79,000, 15% have a hit. Unmarked numbers belong to inactive results. Active and inactive are the calls of the source. Cut-off read from the data, not from the text of the source: active = growth inhibition above about 70%; inactive = the rest.
Test: NCI Yeast Anticancer Drug Screen. Data for the wt1 strain (AID 149);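 note: 0% = growth of vehicle-treated wt1 cultures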
Conditions: S. cerevisiae wt1 strain (SPY 50644) growth inhibition, active compounds read high
Procedure: Growth inhibition of yeast strains with defined genetic alterations is measured as a screen for potential anti-cancer activity. Selected strains with alterations in DNA damage repair or cell cycle control were exposed to compounds and growth inhibition was measured relative to vehicle treated controls. The strain used in this assay is wt1

Compound | growth inhibition (at 1.2 µM) [%] | growth inhibition (at 3.7 µM) | growth inhibition (at 11.0 µM) | growth inhibition (at 33.0 µM) | growth inhibition (at 100.0 µM)
Cc1c2ccccc2cc2ccccc12 | -2 | 1% | 24% | 93% (active) | 98% (active)
[O-][n+]1c2cccc(O)c2[n+]([O-])c2cccc(O)c21 | 2 | 2% | 7% | 10% | 15%
O=C(COc1ccc(Cl)cc1Cl)NO | -6 | -7% | -10% | -1% | 66%
C[C@]12CCc3nonc3C1CC[C@@H]1C2CC[C@]2(C)C(=O)CCC12 (stereo not given in full) | 0 | -2% | -4% | 6% | 21%
C[C@]12CCC3[C@@H](CC[C@@H]4c5nonc5CC[C@]34C)C1CCC2=O (stereo not given in full) | 0 | -1% | 8% | 38% | 65%
COC(=O)C(F)C(Br)C(=O)OC (stereo not given) | -3 | 74% (active) | 97% (active) | 98% (active) | 99% (active)
C[CH2][Sn]1([CH2]C)[O]C2C(O)OC(CO)C(O)C2[O]1 (stereo not given) | -8 | -15% | -9% | -2% | 61%
C[N+](C)(C)CC1CCCC(C[N+](C)(C)C)C1=O (stereo not given) | -1 | 3% | -1% | 13% | 98% (active)

Source: PubChem BioAssay (NCI)
